# Pf growth 48h: Primary qHTS for delayed death inhibitors of the malarial parasite plastid, 48 hour incubation. P. falciparum luciferase growth in erythrocytes, 48 h. Potency, µM (titrated, usually from 28.7 µM), inactives show at the top dose activity change, negative = inhibition, actives largely listed as inhibitors. 310,000 tested, 5.9% active; note: % is set by controls: 0 for no effect and ±100 for the full control effect
#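 Cell-based growth assay: transgenic P. falciparum expressing firefly luciferase, cultured in red cells within RPMI 1640 containing 0.5% w/v Albumax, 24 mM bicarbonate and gentamycin. A drop in luciferase activity indicates inhibition.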
# SARS PLpro yeast: qHTS of Yeast-based Assay for SARS-CoV PLP; S. cerevisiae expressing SARS-CoV PLpro, growth rescue; Potency, µM (highest dose often 32.9 µM), without a hit: at the top dose activity, positive = growth rescue, hits mostly activators; 330,000 tested, 0.19% active; calls by dose curve; note: 0% is about no effect; nearly all actives have a fitted effect of over 55% in size
# Pf growth 96h: Primary qHTS for delayed death inhibitors of the malarial parasite plastid, 96 hour incubation; P. falciparum luciferase reporter growth, 96 h; Potency, µM (titrated, usually from 28.7 µM), inactives show at the top dose activity change, negative = inhibition, actives largely listed as inhibitors; 320,000 tested, 6.9% active; AID 504834, 2011; note: % is set by controls: 0 for no effect and ±100 for the full control effect
#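 Plates of compound plus infected erythrocytes (2% hematocrit, 0.05% parasitemia final) incubate 96 hours, 37 C, 5% CO2. Detection reagent added; reduced luminescence from the parasites' luciferase reporter flags inhibition.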
# AMA1 RON2 block: qHTS for Inhibitors of AMA1-RON; Towards Development of Antimalarial Drug Lead: Primary Screen; Plasmodium falciparum AMA1 (3D7) - RON2 peptide interaction; AlphaScreen AMA1-biotinylated RON2 peptide binding; Potency, µM (titrated, usually from 58.2 µM), inactives show at the highest dose activity change, negative = inhibition, most hits filed as inhibitors; 360,000 tested, 0.2% active; AID 720542, 2013;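 note: 0% = vehicle wells and -100% = peptide control; nearly all actives have a fitted effect of over 45% in size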
#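 AMA1 (3D7) with his tag at 25 nM final met compounds first, then biotinylated RON2 peptide at 25 nM; detection used donor plus acceptor beads, 10 µg/mL apiece, read by AlphaScreen after 30 min at room temperature.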
# Numbers without * were called inactive; ? = inconclusive; . = not tested or not shown; [ ] = remark or other dose. Hits are enriched below; roughly 9.4% of the tested compounds scored in any of these assays. Unless noted, calls come from the whole dose curve; as a rule, active = well fitted curve in the direction sought with a large enough effect; inconclusive = small, poorly fitted or top-dose-only effect, or another doubt; inactive = no such curve, though single readings can be large; an effect the other way counts as inactive or inconclusive. Potency is the fitted concentration of half-maximal effect.
SMILES,Pf growth 48h,SARS PLpro yeast,Pf growth 96h,AMA1 RON2 block
Cc1ccc(C(=O)c2cn(Cc3ccc(Cl)cc3)c3nc(C)ccc3c2=O)cc1,?,1%,12µM*,.
CC(=O)Nc1sc2c(c1C(c1ccc(F)cc1)N1CCOCC1)CCCC2 (stereo not drawn),.,-11%,1.2µM*,7%
O=C(Nc1cccc(C(F)(F)F)c1)C1CCN(S(=O)(=O)c2ccc(N3CCCC3=O)cc2)CC1,?,-7%,13µM*,4%
COc1cccc(NC(=O)CN(C)S(=O)(=O)c2ccc3c(c2)NC(=O)CS3)c1,-17%,2%,-9%,0%
COc1ccc(C2c3c(ncn(CCCO)c3=N)Oc3ccc4ccccc4c32)cc1 (stereo not drawn),12µM*,0%,?,-28%
CCOC(=O)C(Cc1ccccc1)NC(=O)CCc1c(C)nc2ncnn2c1C (stereo not drawn),2%,3%,22%,-9%
CCN(CC)C(=O)c1cn(C)c2ccc(S(=O)(=O)N(CC)CC)cc2c1=O,-12%,6%,32%,8%
C=CC1=C(C(=O)O)N2C(=O)[C@@H](NC(=O)/C(=N\OCC(=O)O)c3csc(N)n3)[C@@H]2SC1,-12%[12.8 µM],.,-8%[12.8 µM],.
CC1(C)NC(C(=O)O)Cc2c1[nH]c1ccccc21 (stereo not drawn),30%,1%,-2%,-1%
CSc1nc(N(C)CCO)c2sc3nc(-c4ccco4)c4c(c3c2n1)CCC4,?,1%,?,12µM*
CCOC(=O)N1CCN(CC(O)COc2ccc(C)cc2C(C)(C)C)CC1 (stereo not drawn),?,-23%,-5%,7%
CC(=O)Nc1ccc(NC(=O)c2ccccc2N(C)S(=O)(=O)c2ccc(C)cc2)cc1,21%,-2%,5%,8%
CC(C)(C)c1cc(C(=S)N2CCCC2)cc(C(C)(C)C)c1O,?,-7%,4.1µM*,-4%
CCCCN(C(=O)CCC(=O)Nc1cc(C)on1)C(C(=O)NC1CCCC1)c1ccccc1OCC (stereo not drawn),15µM*,-1%,16%,-4%
Cc1noc(C)c1S(=O)(=O)N(CC(=O)O)c1ccc2c(c1)OCO2,44%,4%,5.9µM*,-5%
CCOc1ccc(Oc2c(/C=N/NC(C)=O)c(C)nn2-c2ccccc2)cc1,?,7%,?,16%
CC(C)OC(=O)c1c(N)n(CC2CCCO2)c2nc3ccccc3nc12 (stereo not drawn),?,0%,49%,7%
O=C(/C=C\c1cn(-c2ccccc2)nc1-c1ccc2c(c1)OCCO2)N1CCOCC1,?,0%,76%,-4%
CN(Cc1ccc(Cl)cc1Cl)C(=O)c1cc(=O)c2ccccc2o1,-8%,-8%,-14%,-2%
CCO[C@@H]1OC(C(=O)NCc2ccccc2)=C[C@H](C2CC2)[C@H]1CCCO,?,-1%,2%,-1%
COc1ccc2ccccc2c1/C=N/n1cnnc1,36%,-1%,-6%,0%
O=C(Nc1ccccc1Oc1cccnc1)C1CCCN(C/C=C/c2ccccc2)C1 (stereo not drawn),5.2µM*,0%,?,-19%
COc1ccc(C2C(C(=O)c3ccccc3)N3c4ccccc4C=CC3C2[N+](=O)[O-])cc1 (stereo not drawn),?,-1%,9.3µM*,3%
C/C(=N\Nc1cccc2ccccc12)c1c(O)n(Cc2ccccc2)c(=O)[nH]c1=O,15µM*,-25%,?,-11%
O=C(COC(=O)c1ccccc1Nc1ccccc1F)c1ccccc1,-1%,-3%,-3%,-12%
SMILES,Pf growth 48h,SARS PLpro yeast,Pf growth 96h,AMA1 RON2 block
OCCNCc1cc(Br)ccc1OCc1ccccc1,-29%,2%,-9%,-21%
O=C1c2ccccc2C2(c3ccccc3)NCCCN12 (stereo not drawn),10%,-1%,38%,-9%
CC(=O)Nc1cc(-c2cccc(C(=O)N(C)C)c2)cn2c(-c3ccc(C(C)=O)cc3)cnc12,.,.,.,-6%
COc1ccccc1CC(=O)Nc1cc2oc3ccccc3c2cc1OC,?,-6%,?,1%
CN(CC(=O)Nc1cccc(F)c1)C(=O)c1ccccc1CCc1ccccc1,6.6µM*,-2%,?,-13%
CC(=O)Nc1ccc(NC(=O)c2cccc(S(=O)(=O)N(C)C3CCCCC3)c2)cc1,7.4µM*,26%,?,-4%
OCC1(CCOc2ccccc2)CCN(CCCn2cccn2)CC1,40%,-1%,10µM*,-1%
COC(=O)[C@]1(Cc2ccccc2)N[C@H](CN(C)C(=O)Nc2ccc(C(F)(F)F)cc2)[C@@H]2C(=O)N(Cc3ccccc3)C(=O)[C@@H]21,.,-2%,.,0%
COc1ccccc1NC(=O)N1CCN(c2ccnc3cc(Cl)ccc23)CC1,2.1µM*,0%,2.6µM*,-14%
CC(C)(C)NC(=O)CCc1nnc(Cc2c[nH]c3ccccc23)o1,-24%,0%,?,1%
O=C(CSc1nc2ncc(Cl)cc2[nH]1)c1ccc2c(c1)OCO2,?,-3%,36%,33%
Cc1ccc(NC(=O)Cc2n[nH]c(=O)c3ccccc23)cc1S(=O)(=O)N1CCCCCC1,?,-1%,?,8%[11.6 µM]
CCCc1cc2c(=O)c(-c3nc4ccccc4s3)c(COCC(=O)O)oc2cc1O,24%,1%,15%,47%
CCOC(=O)N1CCN(C(=O)c2ccc3c(c2)NC(=O)/C(=C\c2cccc(C)c2)S3)CC1,?,11%,?,7%
NC(=S)N/N=C/c1ccccc1O,0.33µM*,-1%,1µM*,48%
Cc1ccc2c(c1)Oc1ccc(NC(=O)CCCl)cc1C(=O)N2,?,0%,0.29µM*,11%
CC(=O)Oc1c(/C=C(\C#N)C(N)=O)[nH]c2ccccc12,10µM*,-48%,-15%,8%
C/C(=N\N1CCCCCC1)c1c(O)n(C2CCCCC2)c(=O)[nH]c1=O,?,0%,13µM*,-12%
Cc1nc(N2CCCCC2C)c2c(C)c(C(=O)Nc3cccc(C(F)(F)F)c3)sc2n1 (stereo not drawn),?,-2%,25%,10%
Cc1ccc(C)c(-n2sc3ccc(F)cc3c2=O)c1,2.1µM*,2%,1.5µM*,9%
O=C(CCCC(=O)NN=Cc1ccc(Cl)cc1Cl)NN=Cc1ccc(Cl)cc1Cl,.,.,.,9%
CCCCCn1c(=O)[nH]c2cc(C(=O)NCCN3C(C)CCCC3C)ccc2c1=O (stereo not drawn),?,15%,?,0%
Cc1cccn2c(=O)c(/C=C(\C#N)C(N)=O)c(N3CCN(c4cccc(Cl)c4)CC3)nc12,?,0%,9.3µM*,-17%
O=C(COC(=O)c1cc(-c2cccs2)nc2ccccc12)NCc1ccco1,5%,-1%,9%,14%
COc1ccc(N(CC(=O)Nc2ccc3c(c2)OCO3)S(=O)(=O)c2ccc(F)cc2)cc1,0%,20%,-15%,-8%
O=C(OCn1ncc(Cl)c(Cl)c1=O)c1ccc(F)cc1,?,-30%,?,.
COC(=O)c1[nH]c2ccc(F)cc2c1NC(=O)CCN1CCN(Cc2ccc3c(c2)OCO3)CC1,12µM*,-2%,-1%,8%
CCOc1ccccc1N1CCN(C(=O)[C@@H]2CCCN2C2=NS(=O)(=O)c3ccccc32)CC1,7%,-2%,31%,1%
Cc1ccc2c(c1)nnn2C1CCN(CC(=O)Nc2ccc(F)cc2)CC1,?,-1%,?,-19%

# Screening results as filed in PubChem.
